# About 7,900 targets were measured; listed, in parts, are those with a hit and a random draw of the rest. About 0.6% of all pairs of compound and target were hits. A number with no mark means an inactive call.
# Tests used:
# Assay in all cases: log2 fold change, soluble protein after heating vs DMSO (PISA); higher = thermal stabilisation; K562 cells, 10 uM, 30 min; active = over 0.2 and 3.5 SD of the protein, either way, in both replicates (recomputed)
# [1] = compound: CS(=O)(=O)c1ccc(-c2cnc(N)c(C(=O)Nc3ccccc3)n2)cc1
# Procedure, shortened: (§1)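 Thermal stability values are relative to control samples and come from duplicates. They are expressed as log2 fold changes. For measurement, K562 cells (2×10^6 cells/mL) received 10 μM compound for 30 min, and aliquots were heated for 3 min over 48°C-58°C, pooled, and extracted at 4°C in PBS with 0.5% NP-40. Soluble protein, the supernatant after 21,000xg for 90 min, was quantified by TMTpro 16plex LC-MS/MS with equalised channel sums.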
# crizotinib = compound: C[C@@H](Oc1cc(-c2cnn(C3CCNCC3)c2)cnc1N)c1c(Cl)ccc(F)c1Cl [crizotinib]
# Procedure, shortened: as §1
# [2] = compound: C[C@@H]1COCCN1C2=NC(=NC(=C2)C3(CC3)S(=O)(=O)C)C4=C5C=CNC5=CC=C4
# Procedure, shortened: as §1
# [3] = compound: C[C@H](C1=CC=C(C=C1)C(=O)NC2=C3C=CNC3=NC=C2)N
# Procedure, shortened: as §1
# duvelisib = compound: C[C@H](Nc1ncnc2nc[nH]c12)c1cc2cccc(Cl)c2c(=O)n1-c1ccccc1 [duvelisib]
# Procedure, shortened: as §1
# gandotinib = compound: Cc1cc(Nc2cc(CN3CCOCC3)c3nc(C)c(Cc4ccc(Cl)cc4F)n3n2)n[nH]1 [gandotinib]
# Procedure, shortened: as §1
# tozasertib = compound: Cc1cc(Nc2cc(N3CCN(C)CC3)nc(Sc3ccc(NC(=O)C4CC4)cc3)n2)n[nH]1 [tozasertib]
# Procedure, shortened: as §1
# [4] = compound: Cc1cc(SCc2sc(-c3ccc(C(F)(F)F)cc3)nc2C)ccc1OCC(=O)O
# Procedure, shortened: as §1
# doramapimod = compound: Cc1ccc(-n2nc(C(C)(C)C)cc2NC(=O)Nc2ccc(OCCN3CCOCC3)c3ccccc23)cc1 [doramapimod]
# Procedure, shortened: as §1
# ispinesib = compound: Cc1ccc(C(=O)N(CCCN)[C@@H](c2nc3cc(Cl)ccc3c(=O)n2Cc2ccccc2)C(C)C)cc1 [ispinesib]
# Procedure, shortened: as §1
# bafetinib = compound: Cc1ccc(NC(=O)c2ccc(CN3CC[C@H](N(C)C)C3)c(C(F)(F)F)c2)cc1Nc1nccc(-c2cncnc2)n1 [bafetinib]
# Procedure, shortened: as §1
# [5] = compound: Cc1cccc(CC(=O)N2CCc3c2ccc(-c2cn(C)c4ncnc(N)c24)c3F)n1
# Procedure, shortened: as §1
# nilotinib = compound: Cc1cn(-c2cc(NC(=O)c3ccc(C)c(Nc4nccc(-c5cccnc5)n4)c3)cc(C(F)(F)F)c2)cn1 [nilotinib]
# Procedure, shortened: as §1
# [6] = compound: Cc1nc(Nc2n[nH]c3c2CN(C(=O)N[C@H](CN(C)C)c2ccccc2)C3(C)C)c2sccc2n1
# Procedure, shortened: as §1
# dasatinib = compound: Cc1nc(Nc2ncc(C(=O)Nc3c(C)cccc3Cl)s2)cc(N2CCN(CCO)CC2)n1 [dasatinib]
# Procedure, shortened: as §1
# [7] = compound: Cc1ncc(-c2ccnc(Nc3ccc(S(C)(=O)=O)cc3)n2)n1C(C)C
# Procedure, shortened: as §1
# [8] = compound: Cn1cc(-c2ccc3c(c2)CCN3C(=O)Cc2cccc(C(F)(F)F)c2)c2c(N)ncnc21
# Procedure, shortened: as §1
# [9] = compound: Cn1cc(-c2ccc3nnc(C(F)(F)c4ccc5ncccc5c4)n3n2)cn1
# Procedure, shortened: as §1
# tipifarnib = compound: Cn1cncc1[C@@](N)(c1ccc(Cl)cc1)c1ccc2c(c1)c(-c1cccc(Cl)c1)cc(=O)n2C [tipifarnib]
# Procedure, shortened: as §1
# mubritinib = compound: FC(F)(F)c1ccc(/C=C/c2nc(COc3ccc(CCCCn4ccnn4)cc3)co2)cc1 [mubritinib]
# Procedure, shortened: as §1
# Sequence of UniProt Q92917 (Q92917 whole entry, looked up): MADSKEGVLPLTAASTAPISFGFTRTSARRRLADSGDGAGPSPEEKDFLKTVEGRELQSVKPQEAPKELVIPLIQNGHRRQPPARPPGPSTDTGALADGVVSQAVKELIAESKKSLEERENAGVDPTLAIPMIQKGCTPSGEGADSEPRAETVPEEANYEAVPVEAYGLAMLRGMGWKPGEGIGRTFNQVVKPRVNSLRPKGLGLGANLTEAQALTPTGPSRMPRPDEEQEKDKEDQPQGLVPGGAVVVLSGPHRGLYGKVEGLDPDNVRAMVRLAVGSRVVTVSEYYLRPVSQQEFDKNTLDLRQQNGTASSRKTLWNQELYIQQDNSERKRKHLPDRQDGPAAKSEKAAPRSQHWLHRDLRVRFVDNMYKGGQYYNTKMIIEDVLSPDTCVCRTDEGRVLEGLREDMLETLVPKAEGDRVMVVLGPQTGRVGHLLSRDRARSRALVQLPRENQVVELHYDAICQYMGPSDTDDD
# Sequence of UniProt Q86UX7 (Q86UX7 whole entry, looked up): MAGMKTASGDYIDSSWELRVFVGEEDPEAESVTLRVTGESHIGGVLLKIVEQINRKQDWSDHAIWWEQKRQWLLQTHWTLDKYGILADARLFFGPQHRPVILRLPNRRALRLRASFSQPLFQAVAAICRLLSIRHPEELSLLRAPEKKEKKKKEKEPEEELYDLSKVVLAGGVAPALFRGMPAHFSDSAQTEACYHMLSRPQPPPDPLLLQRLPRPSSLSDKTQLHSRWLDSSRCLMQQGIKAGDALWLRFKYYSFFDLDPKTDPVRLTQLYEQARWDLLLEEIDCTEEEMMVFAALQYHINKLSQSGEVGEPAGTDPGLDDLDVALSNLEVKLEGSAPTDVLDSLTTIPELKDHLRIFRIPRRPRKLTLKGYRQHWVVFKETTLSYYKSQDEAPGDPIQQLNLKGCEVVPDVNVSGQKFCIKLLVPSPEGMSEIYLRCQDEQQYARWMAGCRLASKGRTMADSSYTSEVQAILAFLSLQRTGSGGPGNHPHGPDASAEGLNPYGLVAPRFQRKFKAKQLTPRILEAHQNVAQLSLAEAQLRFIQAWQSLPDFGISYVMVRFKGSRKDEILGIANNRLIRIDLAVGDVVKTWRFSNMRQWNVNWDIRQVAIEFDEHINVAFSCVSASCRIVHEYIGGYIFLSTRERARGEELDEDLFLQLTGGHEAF
# Sequence of UniProt Q02790 (Q02790 whole entry, looked up): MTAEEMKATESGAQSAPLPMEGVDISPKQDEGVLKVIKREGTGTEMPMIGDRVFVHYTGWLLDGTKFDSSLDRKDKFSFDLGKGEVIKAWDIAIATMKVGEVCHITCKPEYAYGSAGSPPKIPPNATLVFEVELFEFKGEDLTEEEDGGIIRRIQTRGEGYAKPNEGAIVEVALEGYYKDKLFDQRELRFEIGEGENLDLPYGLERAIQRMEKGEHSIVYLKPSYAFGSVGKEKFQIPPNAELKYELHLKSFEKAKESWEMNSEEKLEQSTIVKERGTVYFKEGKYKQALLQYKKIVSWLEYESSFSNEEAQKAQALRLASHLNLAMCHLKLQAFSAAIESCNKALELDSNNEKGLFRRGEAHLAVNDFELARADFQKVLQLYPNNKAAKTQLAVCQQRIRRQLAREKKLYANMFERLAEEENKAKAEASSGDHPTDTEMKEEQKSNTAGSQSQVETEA
# Sequence of UniProt P78417 (P78417 whole entry, looked up): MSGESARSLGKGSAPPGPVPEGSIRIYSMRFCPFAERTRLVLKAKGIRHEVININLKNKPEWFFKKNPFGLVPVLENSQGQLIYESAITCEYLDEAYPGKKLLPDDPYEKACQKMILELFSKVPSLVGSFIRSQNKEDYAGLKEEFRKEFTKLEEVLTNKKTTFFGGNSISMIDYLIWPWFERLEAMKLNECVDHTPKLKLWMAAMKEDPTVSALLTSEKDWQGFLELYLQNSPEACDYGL
# Sequence of UniProt Q9P2H3 (Q9P2H3 whole entry, looked up): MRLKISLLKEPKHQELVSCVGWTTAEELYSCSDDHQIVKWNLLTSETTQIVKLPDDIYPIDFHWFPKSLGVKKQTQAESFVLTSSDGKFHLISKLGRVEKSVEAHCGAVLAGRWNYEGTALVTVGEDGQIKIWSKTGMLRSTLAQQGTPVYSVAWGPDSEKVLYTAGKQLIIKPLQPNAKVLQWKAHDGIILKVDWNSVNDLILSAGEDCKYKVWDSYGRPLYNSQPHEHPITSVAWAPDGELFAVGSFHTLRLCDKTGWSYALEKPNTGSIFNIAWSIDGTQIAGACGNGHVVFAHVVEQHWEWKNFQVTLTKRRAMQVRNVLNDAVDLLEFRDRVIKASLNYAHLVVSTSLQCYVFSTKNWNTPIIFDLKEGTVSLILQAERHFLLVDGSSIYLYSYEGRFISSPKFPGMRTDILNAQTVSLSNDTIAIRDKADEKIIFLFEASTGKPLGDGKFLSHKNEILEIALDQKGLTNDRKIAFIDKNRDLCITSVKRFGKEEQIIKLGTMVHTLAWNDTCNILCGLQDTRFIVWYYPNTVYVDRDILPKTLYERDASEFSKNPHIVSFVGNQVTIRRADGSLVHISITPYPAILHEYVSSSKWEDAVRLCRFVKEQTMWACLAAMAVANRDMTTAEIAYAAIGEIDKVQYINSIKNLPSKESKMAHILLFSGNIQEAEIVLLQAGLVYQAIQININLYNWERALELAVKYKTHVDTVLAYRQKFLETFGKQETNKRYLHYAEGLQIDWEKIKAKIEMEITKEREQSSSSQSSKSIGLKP
# Sequence of UniProt Q96HJ9 (Q96HJ9 whole entry, looked up): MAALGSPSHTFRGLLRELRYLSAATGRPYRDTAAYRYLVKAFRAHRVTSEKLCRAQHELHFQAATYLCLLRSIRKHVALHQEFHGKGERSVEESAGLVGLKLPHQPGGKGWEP
# Sequence of UniProt Q7Z4Q2 (Q7Z4Q2 whole entry, looked up): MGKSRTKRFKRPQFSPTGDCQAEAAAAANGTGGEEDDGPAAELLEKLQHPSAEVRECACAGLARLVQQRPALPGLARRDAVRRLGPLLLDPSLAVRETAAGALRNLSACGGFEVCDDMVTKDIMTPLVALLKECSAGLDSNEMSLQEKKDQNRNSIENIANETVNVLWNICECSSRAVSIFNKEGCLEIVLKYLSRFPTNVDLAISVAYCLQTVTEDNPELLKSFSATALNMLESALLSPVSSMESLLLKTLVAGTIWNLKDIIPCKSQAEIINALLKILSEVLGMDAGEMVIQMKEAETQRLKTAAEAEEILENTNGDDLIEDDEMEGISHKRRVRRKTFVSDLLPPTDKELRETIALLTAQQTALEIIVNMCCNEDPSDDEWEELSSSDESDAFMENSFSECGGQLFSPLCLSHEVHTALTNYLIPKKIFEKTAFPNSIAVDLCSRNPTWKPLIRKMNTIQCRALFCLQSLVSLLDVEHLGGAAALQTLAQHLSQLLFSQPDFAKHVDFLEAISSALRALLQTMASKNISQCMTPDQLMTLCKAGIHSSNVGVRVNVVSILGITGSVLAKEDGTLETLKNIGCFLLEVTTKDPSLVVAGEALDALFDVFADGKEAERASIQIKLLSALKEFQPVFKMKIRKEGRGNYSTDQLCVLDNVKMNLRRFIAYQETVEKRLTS
# Sequence of UniProt P23434 (P23434 whole entry, looked up): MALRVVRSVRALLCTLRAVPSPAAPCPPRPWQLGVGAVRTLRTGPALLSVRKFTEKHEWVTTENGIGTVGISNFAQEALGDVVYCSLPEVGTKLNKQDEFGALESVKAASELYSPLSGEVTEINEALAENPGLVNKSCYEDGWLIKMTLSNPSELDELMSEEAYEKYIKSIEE
# Sequence of UniProt O94925 (O94925 whole entry, looked up): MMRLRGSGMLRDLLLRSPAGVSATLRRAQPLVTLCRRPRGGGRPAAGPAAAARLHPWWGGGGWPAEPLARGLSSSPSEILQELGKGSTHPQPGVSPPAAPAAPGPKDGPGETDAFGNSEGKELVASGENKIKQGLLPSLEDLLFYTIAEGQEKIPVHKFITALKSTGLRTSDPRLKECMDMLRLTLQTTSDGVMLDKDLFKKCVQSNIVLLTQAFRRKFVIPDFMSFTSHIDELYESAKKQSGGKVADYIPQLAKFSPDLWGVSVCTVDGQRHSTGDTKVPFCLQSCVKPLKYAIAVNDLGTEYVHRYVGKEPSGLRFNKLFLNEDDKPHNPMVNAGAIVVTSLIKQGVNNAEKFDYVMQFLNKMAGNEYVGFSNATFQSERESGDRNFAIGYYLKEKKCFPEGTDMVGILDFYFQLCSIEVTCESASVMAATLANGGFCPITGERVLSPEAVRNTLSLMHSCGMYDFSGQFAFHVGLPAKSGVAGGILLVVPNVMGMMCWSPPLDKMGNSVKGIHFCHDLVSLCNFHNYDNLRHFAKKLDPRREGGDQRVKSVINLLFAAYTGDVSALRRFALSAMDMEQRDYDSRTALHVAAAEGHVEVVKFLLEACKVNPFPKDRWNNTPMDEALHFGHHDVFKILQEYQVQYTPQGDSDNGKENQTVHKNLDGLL
# Sequence of UniProt P49840 (P49840 whole entry, looked up): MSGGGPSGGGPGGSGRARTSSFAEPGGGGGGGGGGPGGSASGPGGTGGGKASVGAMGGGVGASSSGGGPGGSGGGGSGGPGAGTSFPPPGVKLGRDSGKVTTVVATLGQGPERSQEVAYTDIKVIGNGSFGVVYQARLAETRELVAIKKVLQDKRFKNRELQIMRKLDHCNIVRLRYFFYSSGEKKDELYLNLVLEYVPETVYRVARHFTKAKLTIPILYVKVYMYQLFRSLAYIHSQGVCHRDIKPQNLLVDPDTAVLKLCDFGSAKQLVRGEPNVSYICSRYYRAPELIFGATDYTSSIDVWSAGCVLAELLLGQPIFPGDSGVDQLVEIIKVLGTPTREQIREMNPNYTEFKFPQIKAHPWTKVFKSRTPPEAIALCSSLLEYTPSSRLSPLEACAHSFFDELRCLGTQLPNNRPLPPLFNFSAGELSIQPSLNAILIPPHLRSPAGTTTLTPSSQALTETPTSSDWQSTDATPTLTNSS
Target,log2 fold change [1],log2 fold change (crizotinib),log2 fold change [2],log2 fold change [3],log2 fold change (duvelisib),log2 fold change (gandotinib),log2 fold change (tozasertib),log2 fold change [4],log2 fold change (doramapimod),log2 fold change (ispinesib),log2 fold change (bafetinib),log2 fold change [5],log2 fold change (nilotinib),log2 fold change [6],log2 fold change (dasatinib),log2 fold change [7],log2 fold change [8],log2 fold change [9],log2 fold change (tipifarnib),log2 fold change (mubritinib)
GLS (UniProt O94925),0.033,0.05,0.209,-0.049,0.053,-0.17,0.012,0.054,-0.105,0.118,-0.021,0.025,-0.095,-0.069,-0.154,0.009,-0.081,0.003,-0.071,-0.285
FMC1 (UniProt Q96HJ9),0.021,0.195,-0.157,0.082,-0.046,0.024,-0.058,-0.018,-0.137,-0.314,-0.128,-0.026,0.009,0.045,0.006,-0.012,-0.006,0.009,0.035,0.016
HK2 (UniProt P52789),-0.156,0.082,0.03,-0.014,0.014,-0.297 (active),-0.028,0.013,-0.026,0.161,-0.215,0.029,-0.967 (active),-0.194,-0.106,-0.03,0.022,0.01,-0.01,0.046
GOPC (UniProt Q9HD26),0.218,0.293,-0.043,0.294,-0.003,0.101,0.144,0.091,0.061,0.038,0.233,-0.131,0.009,0.05,-0.081,0.021,-0.005,-0.02,0.127,-0.226
GSK3A (UniProt P49840),0.322 (active),0.129,0.053,0.015,0.044,0.201,-0.006,0.015,-0.039,0.072,-0.052,-0.027,-0.01,0.308 (active),-0.024,0.383 (active),-0.004,0.011,-0.033,0.038
FERMT3 (UniProt Q86UX7),0.038,-0.091,0.02,-0.04,0.005,-0.064,0.022,0.057,0.001,-0.04,-0.022,0.029,-0.036,-0.053,-0.075,-0.015,0.029,-0.019,-0.087,0.051
HNRNPF (UniProt P52597),-0.016,-0.152,0.047,-0.004,-0.061,-0.07,0.071,0.119,-0.03,-0.092,-0.013,0.056,-0.106,-0.178,-0.15,-0.066,0.024,-0.057,-0.051,-0.022
FAT1 (UniProt Q14517),0.027,0.061,-0.054,0.144,0.026,0.061,-0.124,0.009,-0.435 (active),-0.096,-0.061,0.044,0.013,0,0.046,-0.064,0.009,-0.052,0.077,0.057
GLYR1 (UniProt Q49A26),0.033,0.008,-0.125,0.075,-0.179,0.016,-0.18,-0.06,0.117,-0.132,0.109,-0.015,0.082,0.068,0.067,-0.004,-0.004,-0.01,0.054,0.024
GPKOW (UniProt Q92917),0.004,-0.147,0.104,-0.004,0.087,-0.094,-0.121,0.195,-0.03,-0.013,-0.025,0.086,-0.057,-0.207,-0.326 (active),-0.025,0.114,0.139,-0.071,0.126
FKBP4 (UniProt Q02790),0.013,-0.008,0.042,-0.068,0.019,-0.105,-0.005,0.077,-0.052,-0.017,-0.014,0.017,-0.05,-0.011,-0.114,0.024,0.033,-0.002,-0.092,0.012
HEATR3 (UniProt Q7Z4Q2),-0.001,-0.171,0.094,0.123,0.078,-0.377,0.065,0.146,0.011,-0.006,0.058,0.389 (active),-0.045,-0.088,-0.073,-0.073,-0.008,0.138,-0.011,-0.079
GALC (UniProt P54803),0.03,-0.023,0.03,-0.012,-0.049,0.008,0.033,0,-0.01,-0.135,-0.507 (active),0.084,0.008,0.045,0.096,0.01,0.004,0.065,0.126,-0.005
IFT80 isoform 3 (UniProt Q9P2H3),-0.019,-0.01,0.069,-0.031,0.057,0.053,-0.071,0.05,0.069,-0.051,-0.127,0.077,-0.059,-0.02,-0.148,0.114,0.036,0.039,-0.07,0.17
GSTO1 (UniProt P78417),0.047,0,0.013,-0.072,0.064,-0.017,-0.01,0,-0.02,0.036,0.021,0.148,-0.009,-0.021,-0.007,-0.009,0.019,-0.004,-0.014,0.018
GCSH (UniProt P23434),-0.009,0.073,0.005,-0.022,-0.014,0.043,0.07,0.026,0.032,-0.057,-0.13,0.095,-0.022,0.01,0.015,-0.026,0.016,0.016,-0.017,-0.05
